Data: PubChem BioAssay (NCI)
This is part of a sample that, as a whole, favours compounds with a hit. Of some 83,000 tested, about 20% had one in any assay.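 48-hour exposure, single concentration, 96-well plates; percent growth endpoint where 0 means no net growth. Active: below 10.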 Unmarked numbers belong to inactive results. Activity calls are given as the source filed them.

Assays:
Test in all cases: NCI-60 one-dose screen, 48 h (100 = growth as untreated, 0 = no growth, -100 = all killed)
Conditions in all cases: 10 µM unless noted
DU-145 prostate = tested on: DU-145 prostate
K-562 leukemia = tested on: K-562 leukemia
MALME-3M melanoma = tested on: MALME-3M melanoma
MDA-MB-231 breast = tested on: MDA-MB-231 breast
RXF 393 renal = tested on: RXF 393 renal
SF-268 CNS = tested on: SF-268 CNS
SF-295 CNS = tested on: SF-295 CNS
SF-539 CNS = tested on: SF-539 CNS
UACC-257 melanoma = tested on: UACC-257 melanoma
M14 melanoma = tested on: M14 melanoma
HCT-15 colon = tested on: HCT-15 colon
HT29 colon = tested on: HT29 colon
SNB-19 CNS = tested on: SNB-19 CNS
U251 CNS = tested on: U251 CNS
PC-3 prostate = tested on: PC-3 prostate
SK-MEL-5 melanoma = tested on: SK-MEL-5 melanoma
UACC-62 melanoma = tested on: UACC-62 melanoma
LOX IMVI melanoma = tested on: LOX IMVI melanoma
SK-MEL-28 melanoma = tested on: SK-MEL-28 melanoma
SNB-75 CNS = tested on: SNB-75 CNS

With `O=c1[nH]c2cc(O)ccc2n2cc3c(F)cccc3c12` as the compound, how does the growth (DU-145 prostate) read?
Its growth is 33.9%.

What about the growth (K-562 leukemia) of the same compound?
Its growth is 24.3%.

What about the growth (MALME-3M melanoma) of the same compound?
The growth was 40.3%.

What about the growth (MDA-MB-231 breast) of the same compound?
The growth was 52.4%.

What about the growth (RXF 393 renal) of the same compound?
The growth was 4.74% (active).

And the growth (SF-268 CNS)?
The growth was 19.4%.

What about the growth (SF-295 CNS) of the same compound?
The growth was 15.4%.

And the growth (SF-539 CNS)?
Its growth is 16.6%.

What about the growth (UACC-257 melanoma) of the same compound?
Its growth is 51.2%.

And the growth (M14 melanoma)?
The growth was 25.2%.

What about the growth (HCT-15 colon) of the same compound?
The growth was 38.7%.

And the growth (HT29 colon)?
Its growth is 46.2%.

What about the growth (SNB-19 CNS) of the same compound?
The growth was 42.3%.

What about the growth (U251 CNS) of the same compound?
Its growth is 27.6%.

And the growth (PC-3 prostate)?
Its growth is 46.4%.

And the growth (SK-MEL-5 melanoma)?
The growth was 8.21% (active).

What about the growth (UACC-62 melanoma) of the same compound?
The growth was 39.8%.

And the growth (LOX IMVI melanoma)?
Its growth is 36.8%.

What about the growth (SK-MEL-28 melanoma) of the same compound?
The growth was 24.7%.

For `CCOc1nc(-c2ccccc2)cc2c(O)c(C(=O)N/N=C/c3ccccc3O)[nH]c(=O)c12`, which growth (DU-145 prostate) is on record?
Its growth is 97.6%.

What about the growth (K-562 leukemia) of the same compound?
Its growth is 115%.

And the growth (MALME-3M melanoma)?
The growth was 119%.

And the growth (MDA-MB-231 breast)?
The growth was 101%.

And the growth (RXF 393 renal)?
The growth was 81.3%.

What about the growth (SF-268 CNS) of the same compound?
Its growth is 79.6%.

And the growth (SF-295 CNS)?
Its growth is 103%.

And the growth (SF-539 CNS)?
Its growth is 117%.

And the growth (UACC-257 melanoma)?
The growth was 88.6%.

What about the growth (M14 melanoma) of the same compound?
The growth was 101%.

What about the growth (HCT-15 colon) of the same compound?
Its growth is 94%.

What about the growth (HT29 colon) of the same compound?
The growth was 110%.

What about the growth (SNB-75 CNS) of the same compound?
The growth was 86.3%.

What about the growth (SNB-19 CNS) of the same compound?
The growth was 97.2%.

And the growth (PC-3 prostate)?
Its growth is 92.8%.

What about the growth (UACC-62 melanoma) of the same compound?
Its growth is 117%.

And the growth (LOX IMVI melanoma)?
Its growth is 101%.

And the growth (SK-MEL-28 melanoma)?
Its growth is 67.4%.

What does the source list for `O=C(N/N=C\c1ccc(Cl)cc1)C(=O)N/N=C\c1ccc(Cl)cc1`?
growth (DU-145 prostate): 123%; growth (K-562 leukemia): 95.2%; growth (MALME-3M melanoma): 89.6%; growth (MDA-MB-231 breast): 91.3%; growth (RXF 393 renal): 118%; growth (SF-268 CNS): 120%; growth (SF-295 CNS): 96.8%; growth (SF-539 CNS): 99.5%; growth (UACC-257 melanoma): 108%; growth (M14 melanoma): 103%; growth (HCT-15 colon): 101%; growth (HT29 colon): 103%; growth (SNB-19 CNS): 96%; growth (U251 CNS): 101%; growth (PC-3 prostate): 94.5%; growth (SK-MEL-5 melanoma): 109%; growth (UACC-62 melanoma): 97.4%; growth (LOX IMVI melanoma): 106%; growth (SK-MEL-28 melanoma): 111%

What does the source list for `O=C(Nc1ccccc1)Nc1ccc(Nc2ncnc3sc4c(c23)CCCC4)cc1`?
growth (DU-145 prostate): 109%; growth (K-562 leukemia): 99.8%; growth (MALME-3M melanoma): 102%; growth (MDA-MB-231 breast): 91.7%; growth (RXF 393 renal): 102%; growth (SF-268 CNS): 100%; growth (SF-295 CNS): 102%; growth (SF-539 CNS): 104%; growth (UACC-257 melanoma): 93.5%; growth (M14 melanoma): 103%; growth (HCT-15 colon): 110%; growth (HT29 colon): 96.2%; growth (SNB-75 CNS): 93.3%; growth (SNB-19 CNS): 95.9%; growth (PC-3 prostate): 89.9%; growth (SK-MEL-5 melanoma): 97.3%; growth (UACC-62 melanoma): 97.9%; growth (LOX IMVI melanoma): 99.5%; growth (SK-MEL-28 melanoma): 116%

`COc1cc(-c2nn(-c3ccc(NC(=O)Nc4cc(C(F)(F)F)cc(C(F)(F)F)c4)cc3)cc2-c2ccncc2)ccc1Cl` was tested. Which growth (DU-145 prostate) did it give?
The growth was 16.8%.

What about the growth (K-562 leukemia) of the same compound?
The growth was 17.2%.

And the growth (MALME-3M melanoma)?
The growth was -1.21% (active).

And the growth (MDA-MB-231 breast)?
Its growth is -18.7% (active).

What about the growth (RXF 393 renal) of the same compound?
The growth was -2.81% (active).

And the growth (SF-268 CNS)?
Its growth is 14.1%.

What about the growth (SF-295 CNS) of the same compound?
Its growth is -34.8% (active).

And the growth (SF-539 CNS)?
Its growth is 15.8%.

What about the growth (UACC-257 melanoma) of the same compound?
Its growth is -1.38% (active).

What about the growth (M14 melanoma) of the same compound?
The growth was 4.73% (active).

What about the growth (HCT-15 colon) of the same compound?
The growth was 6.27% (active).

What about the growth (HT29 colon) of the same compound?
The growth was -30.2% (active).

And the growth (SNB-19 CNS)?
Its growth is 26.7%.

What about the growth (U251 CNS) of the same compound?
Its growth is 7.85% (active).

And the growth (PC-3 prostate)?
Its growth is 10.6%.

And the growth (SK-MEL-5 melanoma)?
Its growth is -71% (active).

And the growth (UACC-62 melanoma)?
Its growth is 3.75% (active).

And the growth (LOX IMVI melanoma)?
The growth was -1.69% (active).

What about the growth (SK-MEL-28 melanoma) of the same compound?
The growth was 5.41% (active).

With `CCCCCCCCc1ccc(OCCOCC[N+](C)(C)CC)cc1` (tested in a mixture with another compound) as the compound, how does the growth (DU-145 prostate) read?
Its growth is 64.5%.

What about the growth (K-562 leukemia) of the same compound?
The growth was 22.8%.

And the growth (MALME-3M melanoma)?
The growth was -19.9% (active).

And the growth (MDA-MB-231 breast)?
The growth was 22.2%.

And the growth (RXF 393 renal)?
Its growth is 50.3%.

What about the growth (SF-268 CNS) of the same compound?
The growth was 23%.

And the growth (SF-295 CNS)?
Its growth is 97.2%.

What about the growth (SF-539 CNS) of the same compound?
Its growth is 18.4%.

And the growth (UACC-257 melanoma)?
Its growth is 12.9%.

What about the growth (M14 melanoma) of the same compound?
Its growth is 44.5%.

And the growth (HCT-15 colon)?
Its growth is 98.4%.

And the growth (HT29 colon)?
The growth was 25.5%.

And the growth (SNB-19 CNS)?
Its growth is 16.4%.

And the growth (U251 CNS)?
The growth was 20.8%.

What about the growth (PC-3 prostate) of the same compound?
The growth was 42.6%.

What about the growth (SK-MEL-5 melanoma) of the same compound?
Its growth is -52.3% (active).

And the growth (UACC-62 melanoma)?
Its growth is 9.07% (active).

What about the growth (LOX IMVI melanoma) of the same compound?
The growth was 29.1%.

And the growth (SK-MEL-28 melanoma)?
The growth was 16%.

`O=c1c2c(c3ccccc3n1-c1ccccc1)NC(=S)NC2c1ccccc1` (stereo unspecified) was tested. Which growth (DU-145 prostate) did it give?
Its growth is 115%.

And the growth (K-562 leukemia)?
The growth was 101%.

And the growth (MALME-3M melanoma)?
Its growth is 112%.

And the growth (MDA-MB-231 breast)?
The growth was 84.7%.

And the growth (RXF 393 renal)?
Its growth is 117%.

And the growth (SF-268 CNS)?
The growth was 104%.

And the growth (SF-295 CNS)?
The growth was 121%.

And the growth (SF-539 CNS)?
The growth was 94.8%.

And the growth (UACC-257 melanoma)?
Its growth is 108%.

And the growth (M14 melanoma)?
Its growth is 98.8%.

And the growth (HCT-15 colon)?
The growth was 97.1%.

And the growth (HT29 colon)?
The growth was 132%.

And the growth (SNB-19 CNS)?
Its growth is 99%.

And the growth (U251 CNS)?
The growth was 107%.

What about the growth (PC-3 prostate) of the same compound?
Its growth is -47.1% (active).

And the growth (SK-MEL-5 melanoma)?
Its growth is 97.9%.

And the growth (UACC-62 melanoma)?
The growth was 96%.

And the growth (LOX IMVI melanoma)?
Its growth is 97.9%.

What about the growth (SK-MEL-28 melanoma) of the same compound?
The growth was 116%.

Which results are given for `S=C(N/N=C/c1cc(Cl)cc(Cl)c1)NC12CC3CC(CC(C3)C1)C2`?
growth (DU-145 prostate): 77.4%; growth (K-562 leukemia): 79.5%; growth (MALME-3M melanoma): 54.6%; growth (MDA-MB-231 breast): 52.6%; growth (RXF 393 renal): 67.2%; growth (SF-268 CNS): 64.6%; growth (SF-295 CNS): 35.1%; growth (SF-539 CNS): 68.9%; growth (UACC-257 melanoma): 83%; growth (M14 melanoma): 89%; growth (HCT-15 colon): 84.9%; growth (HT29 colon): 49.9%; growth (SNB-19 CNS): 93.6%; growth (U251 CNS): 40.6%; growth (PC-3 prostate): 75.5%; growth (SK-MEL-5 melanoma): 97%; growth (UACC-62 melanoma): 89.5%; growth (LOX IMVI melanoma): 45.1%; growth (SK-MEL-28 melanoma): 90.9%
